The whole screen tested about 5,500 compounds, of which about 2,000 (36%) were called active. Another 18% or so got no clear call; they are omitted. Cut-off read from the data, not from the text of the source: active = normalized growth mostly below about 0.91 (no sharp cut-off); inconclusive = no clear call, values can overlap the other calls; inactive = mostly above about 0.92. The list shows a part of the results.
Assay: chemical genetic growth profiling, strain panel (AID 1159580);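 note: tested at 20 µM; growth read once vehicle control cultures reached saturation at 30 °C; 1 = growth at the plate median or of vehicle wells; lower values mean less growth of the strain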
Conditions: S. cerevisiae deletion strains, growth OD

Measured: normalized growth

O=C(/C=C/c1ccc(O)cc1)c1ccccc1O
active: locus YAL021C, strain ccr4, stronger effect = lower value 0.762 | locus YAL026C, strain drs2, stronger effect = lower value 0.359 | locus YAL030W, strain snc1, stronger effect = lower value 0.359 | locus YBL061C, strain skt5, stronger effect = lower value 0.366 | locus YBR009C, strain hhf1, stronger effect = lower value 0.25 | locus YBR023C, strain chs3, stronger effect = lower value 0.452 | locus YBR171W, strain sec66, stronger effect = lower value 0.774 | locus YBR231C, strain swc5, stronger effect = lower value 0.382 | locus YBR279W, strain paf1, stronger effect = lower value 0.423 | locus YCL011C, strain gbp2, stronger effect = lower value 0.366 | locus YCL016C, strain dcc1, stronger effect = lower value 0.446 | locus YCL061C, strain MRC1, stronger effect = lower value 0.484 | locus YCL069W, strain vba3, stronger effect = lower value 0.256 | locus YCR088W, strain abp1, stronger effect = lower value 0.639 | locus YDL005C, strain med2, stronger effect = lower value 0.759 | locus YDL040C, strain nat1, stronger effect = lower value 0.683 | locus YDR001C, strain nth1, stronger effect = lower value 0.552 | locus YDR069C, strain doa4, stronger effect = lower value 0.859 | locus YDR137W, strain rgp1, stronger effect = lower value 0.255 | locus YDR159W, strain sac3, stronger effect = lower value 0.305 | locus YDR195W, strain ref2 1.15 [resistant] | locus YDR297W, strain sur2, stronger effect = lower value 0.554 | locus YDR334W, strain swr1, stronger effect = lower value 0.301 | locus YDR335W, strain msn5, stronger effect = lower value 0.382 | locus YDR392W, strain spt3, stronger effect = lower value 0.103 | locus YEL003W, strain gim4, stronger effect = lower value 0.236 | locus YEL037C, strain rad23, stronger effect = lower value 0.667 | locus YEL061C, strain CIN8 (second series), stronger effect = lower value 0.175 | locus YER015W, strain faa2, stronger effect = lower value 0.469 | locus YER016W, strain bim1, stronger effect = lower value 0.478 | locus YER111C, strain swi4, stronger effect = lower value 0.126 | locus YER155C, strain BEM2 (second series), stronger effect = lower value 0.128 | locus YFR010W, strain ubp6, stronger effect = lower value 0.768 | locus YGL167C, strain pmr1, stronger effect = lower value 0.703 | locus YGL173C, strain kem1, stronger effect = lower value 0.585 | locus YGL227W, strain vid30, stronger effect = lower value 0.169 | locus YGL240W, strain doc1, stronger effect = lower value 0.453 | locus YGL253W, strain hxk2, stronger effect = lower value 0.2 | locus YHR013C, strain ard1, stronger effect = lower value 0.441 | locus YHR027C, strain rpn1, stronger effect = lower value 0.624 | locus YHR030C, strain SLT2, stronger effect = lower value 0.0955 | locus YHR079C, strain IRE1, stronger effect = lower value 0.119 | locus YHR142W, strain chs7, stronger effect = lower value 0.14 | locus YJL092W, strain hpr5, stronger effect = lower value 0.586 | locus YJL095W, strain BCK1 (second series), stronger effect = lower value 0.202 | locus YJL095W, strain BCK1, stronger effect = lower value 0.105 | locus YJL115W, strain asf1, stronger effect = lower value 0.684 | locus YJL129C, strain trk1, stronger effect = lower value 0.463 | locus YJL154C, strain vps35, stronger effect = lower value 0.582 | locus YJL164C, strain tpk1, stronger effect = lower value 0.275 | locus YJL166W, strain qcr8, stronger effect = lower value 0.228 | locus YJL187C, strain SWE1, stronger effect = lower value 0.355 | locus YJR066W, strain TOR1, stronger effect = lower value 0.0115 | locus YKL160W, strain elf1, stronger effect = lower value 0.229 | locus YKR026C, strain gcn3, stronger effect = lower value 0.759 | locus YKR091W, strain srl3, stronger effect = lower value 0.71 | locus YLL001W, strain dnm1, stronger effect = lower value 0.488 | locus YLL026W, stronger effect = lower value 0.325 | locus YLL041C, strain sdh2, stronger effect = lower value 0.499 | locus YLR027C, strain aat2, stronger effect = lower value 0.271 | locus YLR113W, strain HOG1, stronger effect = lower value 0.125 | locus YLR221C, strain rsa3, stronger effect = lower value 0.229 | locus YLR258W, strain gsy2, stronger effect = lower value 0.426 | locus YLR262C, strain YPT6 (second series), stronger effect = lower value 0.301 | locus YLR320W, strain mms22, stronger effect = lower value 0.145 | locus YLR342W, strain FKS1, stronger effect = lower value 0.315 | locus YLR357W, strain rsc2, stronger effect = lower value 0.726 | locus YLR370C, strain arc18, stronger effect = lower value 0.713 | locus YLR384C, strain iki3, stronger effect = lower value 0.761 | locus YML120C, strain ndi1, stronger effect = lower value 0.246 | locus YMR058W, strain fet3, stronger effect = lower value 0.383 | locus YMR125W, strain sto1, stronger effect = lower value 0.171 | locus YMR129W, stronger effect = lower value 0.656 | locus YMR205C, strain PFK2, stronger effect = lower value 0.248 | locus YMR231W, strain pep5, stronger effect = lower value 0.529 | locus YNL071W, strain lat1, stronger effect = lower value 0.0982 | locus YNL183C, strain NPR1, stronger effect = lower value 0.00476 | locus YNL209W, strain ssb2, stronger effect = lower value 0.652 | locus YNL248C, strain rpa49, stronger effect = lower value 0.379 | locus YNL322C, strain KRE1 (second series), stronger effect = lower value 0.506 | locus YNR049C, strain mso1, stronger effect = lower value 0.569 | locus YOR001W, strain rrp6, stronger effect = lower value 0.385 | locus YOR070C, strain gyp1, stronger effect = lower value 0.331 | locus YOR080W, strain dia2, stronger effect = lower value 0.766 | locus YOR083W, strain WHI5, stronger effect = lower value 0.366 | locus YOR106W, strain vam3, stronger effect = lower value 0.321 | locus YOR231W, strain MKK1, stronger effect = lower value 0.102 | locus YOR265W, strain rbl2, stronger effect = lower value 0.584 | locus YOR270C, strain vph1, stronger effect = lower value 0.285 | locus YOR290C, strain snf2, stronger effect = lower value 0.214 | locus YPL051W, strain arl3, stronger effect = lower value 0.325 | locus YPL078C, strain atp4, stronger effect = lower value 0.256 | locus YPL106C, strain sse1, stronger effect = lower value 0.609 | locus YPL240C, strain hsp82, stronger effect = lower value 0.325 | locus YPL256C, strain CLN2, stronger effect = lower value 0.103

— PubChem BioAssay AID1159580 (chemical genetic matrix, 2015)
